# Measured values as given in PubChem BioAssay (Tox21).
# Inconclusive results are not listed. Entries that show only a call come without a potency. A number with no mark means an inactive call. Activity calls are given as the source filed them. Calls come from the whole dose curve; as a rule, active = well fitted curve in the direction sought with a large enough effect in the repeat runs; inconclusive = weak or mixed curves; inactive = no such curve, though single readings can be large; an effect the other way counts as inactive or inconclusive.
# Columns and labels:
# [1] = qHTS assay to identify small molecule agonists of the RXR signaling pathway - cell viability counter screen (AID 1159529); note: nearly all actives have a fitted effect of over 50% in size; note: potency is the fitted concentration of half-maximal effect;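 for activity change, negative = cytotoxicity: HEK 293T cells carrying an RXR-alpha UAS beta-lactamase reporter; series mostly up to about 77 µM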
# How it was run: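 Tox21 10K compounds were tested for cytotoxicity against GeneBLAzer RXR-alpha HEK 293T cells grown in 2% charcoal-stripped FBS. Exposure lasted 16 hr at 37 C, 5% CO2; viability read by CellTiter-Glo luminescence.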
# [2] = qHTS assay to identify small molecule antagonists of the retinoid acid receptor (RAR) signaling pathway - cell viability counter screen (AID 1159551); note: nearly all actives have a fitted effect of over 35% in size
# How it was run: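 C3RL4 cells were seeded overnight at 37 C, then treated with compounds plus 1 uM (final) retinol for 6 h at 37 C. Viability was read as ATP by CellTiter-Glo luminescence after 30 min at room temperature.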
# [3] = qHTS assay to identify small molecule antagonists of the retinoic acid receptor (RAR) signaling pathway (AID 1159552; note: nearly all actives have a fitted effect of over 50% in size)
# How it was run: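 Overnight-plated C3RL4 reporter cells get compound, then retinol to 1 uM final; plates sit 6 hr at 37 C, 5% CO2. A luciferase reagent is added and light output recorded after 30 min at room temperature.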
smiles,measurement,setting,value
CC[C@H]1OC(=O)[C@H](C)[C@@H](O[C@H]2C[C@@](C)(OC)[C@@H](O)[C@H](C)O2)[C@H](C)[C@@H](O[C@@H]2O[C@H](C)C[C@H](N(C)C)[C@H]2O)[C@](C)(OC)C[C@@H](C)C(=O)[C@H](C)[C@@H](O)[C@]1(C)O,Potency,[1],inactive
same,outcome,[2],inactive
CN1CCC(=C2c3ccccc3CCc3cccnc32)CC1,Potency,[1],inactive
same,outcome,[2],inactive
CC(C)(N)C#N,Potency,[1],inactive
same,outcome,[2],inactive
CC(C)C[C@@H](N)C(=O)O,"activity change, negative = cytotoxicity",[1],4.29% [at 15.8 µM]
same,"activity change, negative = cytotoxicity",[2],3.59% [at 19 µM]
CC1=CCC(O)(C(C)C)CC1 (stereo not given),Potency,[1],inactive
same,outcome,[2],inactive
CC(=O)N1C[C@H](O)C[C@H]1C(=O)O,Potency,[1],inactive
same,outcome,[2],inactive
Cc1cccc(C)c1NC(=O)CC12CCCN1CCC2,Potency,[1],inactive
same,outcome,[2],inactive
CC(C)(C)C(=O)c1ccccc1,Potency,[1],inactive
same,outcome,[2],inactive
Cc1nc(C2CCCCC2)c(-c2ccc(S(N)(=O)=O)c(F)c2)o1,Potency,[1],inactive
same,outcome,[2],inactive
CCCCCC(=O)OCCc1ccccc1,Potency,[1],inactive
same,outcome,[2],inactive
COc1cc2c(cc1OC)-c1cc3ccc(OC)c(OC)c3c[n+]1CC2,Potency,[1],inactive
same,outcome,[2],inactive
O=C(O)CNC(=O)c1ccc(CO)o1,Potency,[1],inactive
same,outcome,[2],inactive
CO[Si](C)(OC)c1ccccc1,Potency,[1],inactive
same,outcome,[2],inactive
CCOC(=O)C(=O)CCCCCCl,Potency,[1],inactive
same,outcome,[2],inactive
CCCC[N+](C)(CCCC)CCCC,Potency,[1],inactive
same,outcome,[2],inactive
O=S(=O)(O)c1cccc2ccccc12,Potency,[1],inactive
same,outcome,[2],inactive
NC(CCC(=O)O)C(=O)O (stereo not given),Potency,[1],inactive
same,outcome,[2],inactive
C=CC(C)(CCC=C(C)C)OC(=O)CC (stereo not given),Potency,[1],inactive
same,outcome,[2],inactive
CC1=CC(=O)[C@H]2C[C@@H]1C2(C)C,Potency,[1],inactive
same,outcome,[2],inactive
CN(C)CCN(C)CCN(C)C,Potency,[1],inactive
same,outcome,[2],inactive
CCCc1ncc(C[n+]2ccccc2C)c(N)n1,Potency,[1],inactive
same,outcome,[2],inactive
N[C@H](C(=O)O)[C@@H](O)c1ccc(O)c(O)c1,Potency,[1],inactive
same,outcome,[2],inactive
O=C(O)c1cn(C2CC2)c2cc(N3CCNCC3)c(F)cc2c1=O,Potency,[1],inactive
same,outcome,[2],inactive
Cc1cc(C)c(N=Nc2c(O)c(S(=O)(=O)O)cc3cc(S(=O)(=O)O)ccc23)cc1C,"activity change, negative = cytotoxicity",[1],-2.64% [at 6.97 µM]
same,"activity change, negative = cytotoxicity",[2],0.446% [at 8.39 µM]
CCCCCCCCCCCCCCC(=O)O,Potency,[1],inactive
same,outcome,[2],inactive
Clc1cc(Cl)c(Cl)nc1Cl,Potency,[1],inactive
same,outcome,[2],inactive
CC(C)C1CCC(O)CC1 (stereo not given),Potency,[1],inactive
same,outcome,[2],inactive
COc1cc(C)nc(-n2nc(C)cc2OC)n1,Potency,[1],inactive
same,outcome,[2],inactive
NCCCC[C@H](N[C@@H](CCc1ccccc1)C(=O)O)C(=O)N1CCC[C@H]1C(=O)O,Potency,[1],inactive
same,outcome,[2],inactive
Clc1cc(Cl)cc(Cl)c1,Potency,[1],inactive
same,outcome,[2],inactive
CN1[C@@H]2CC[C@H]1CC(OC(=O)C(O)c1ccccc1)C2 (stereo not given in full),Potency,[1],inactive
same,outcome,[2],inactive
NC(=O)NC1N=C([O][Al])NC1=O (stereo not given),Potency,[1],inactive
same,outcome,[2],inactive
CC(C)CC(C)(N)C#N (stereo not given),Potency,[1],inactive
same,outcome,[2],inactive
CNCCO,Potency,[1],inactive
same,outcome,[2],inactive
CCO[Si](OCC)(OCC)c1ccccc1,Potency,[1],inactive
same,outcome,[2],inactive
COCCOCC(OC)OC,Potency,[1],inactive
same,outcome,[2],inactive
CCCCCCCCCCCCCCCCCCO,Potency,[1],inactive
same,outcome,[2],inactive
[O-][n+]1cccc(CO)c1,Potency,[1],inactive
same,outcome,[2],inactive
CC(COc1ccccc1)NN (stereo not given),Potency,[1],inactive
same,outcome,[2],inactive
CCOC(=O)OC(C)OC1=C(C(=O)Nc2ccccn2)N(C)S(=O)(=O)c2ccccc21 (stereo not given),Potency,[1],inactive
same,outcome,[2],inactive
NC(=O)N1c2ccccc2CC(=O)c2ccccc21,Potency,[1],inactive
same,outcome,[2],inactive
CCOC(=O)c1ccccc1,Potency,[1],inactive
same,outcome,[2],inactive
CC(=O)c1ccc2ccccc2c1,Potency,[1],inactive
same,outcome,[2],inactive
O=[N+]([O-])c1cncn1CCN1CCOCC1,Potency,[1],inactive
same,outcome,[2],inactive
Cc1coc2ccccc2c1=O,Potency,[1],inactive
same,outcome,[2],inactive
CC(C)[C@H]1CC[C@@H](C)CC1=O,Potency,[1],inactive
same,outcome,[2],inactive
c1ccc(Cc2ccccc2)cc1,Potency,[1],inactive
same,outcome,[2],inactive
CN(C)[C@@H]1C(=O)C(C(=O)NCN2CCCC2)=C(O)[C@@]2(O)C(=O)C3=C(O)c4c(O)cccc4[C@@](C)(O)C3C[C@@H]12 (stereo not given in full),Potency,[1],inactive
same,outcome,[2],inactive
O=C(CO)[C@@H](O)[C@H](O)[C@@H](O)CO,Potency,[1],inactive
same,outcome,[2],inactive
C=CN1CCCCCC1=O,Potency,[1],inactive
same,outcome,[2],inactive
CC(=O)NC(=O)c1ccccc1O,Potency,[1],inactive
same,outcome,[2],inactive
COc1cccc(OC)c1C(=O)N[C@@H]1C(=O)N2[C@@H]1SC(C)(C)[C@@H]2C(=O)O,Potency,[1],inactive
same,outcome,[2],inactive
[K+],Potency,[1],inactive
same,outcome,[2],inactive
O=C(O)Cc1csc(-c2ccc(Cl)cc2)n1,Potency,[1],inactive
same,outcome,[2],inactive
CCCC(=O)O[C@]1(C(=O)CC)CC[C@H]2[C@@H]3CCC4=CC(=O)CC[C@]4(C)[C@H]3[C@@H](O)C[C@@]21C,Potency,[1],inactive
same,outcome,[2],inactive
CCCCN(CCC(=O)OCC)C(C)=O,Potency,[1],inactive
same,outcome,[2],inactive
COc1cc(C(=O)OC(COCCC(C)C)CN2CCOCC2)cc(OC)c1OC (stereo not given),Potency,[1],inactive
same,outcome,[2],inactive
CCCCc1ccc2c(n1)[C@@H](c1ccc(OC)cc1C[C@H](C)C(=O)O)[C@H](C(=O)O)[C@H]2c1ccc2c(c1)OCO2,Potency,[1],inactive
same,outcome,[2],inactive
CCOc1c(N2CCOCC2)cnn(C)c1=O,Potency,[1],inactive
same,outcome,[2],inactive
CCCCCCC#CC(=O)OC,Potency,[1],inactive
same,outcome,[2],inactive
CC(C#N)(CCC(=O)O)N=NC(C)(C#N)CCC(=O)O (stereo not given),Potency,[1],inactive
same,outcome,[2],inactive
CCC(C(=O)NC(=O)NC(C)=O)c1ccccc1 (stereo not given),Potency,[1],inactive
same,outcome,[2],inactive
CC[N+](CC)(CC(=O)Nc1c(C)cccc1C)Cc1ccccc1 (tested in a mixture with another compound),Potency,[1],inactive
same,outcome,[2],inactive
C=COCC1CCC(COC=C)CC1 (stereo not given),Potency,[1],inactive
same,outcome,[2],inactive
O=S(=O)(O)c1cc(O)c(O)c(S(=O)(=O)O)c1,Potency,[1],inactive
same,outcome,[2],inactive
CCCCCCCCCCCCSC,Potency,[1],inactive
same,outcome,[2],inactive
CC1(C)OC[C@@H](COC(=O)CCc2ccc(OC[C@@H](O)CNCCNC(=O)N3CCOCC3)cc2)O1,Potency,[1],inactive
same,outcome,[2],inactive
CCC(C)(CCCC(C)C)OC(C)=O (stereo not given),Potency,[1],inactive
same,outcome,[2],inactive
CN1C(C)(C)CC(O)CC1(C)C,Potency,[1],inactive
same,outcome,[2],inactive
OCCCCCO,Potency,[1],inactive
same,outcome,[2],inactive
NS(=O)(=O)Cc1noc2ccccc12,Potency,[1],inactive
same,outcome,[2],inactive
CCCCc1nc(Cl)c(CO)n1Cc1ccc(-c2ccccc2-c2nn[nH]n2)cc1,Potency,[1],inactive
same,outcome,[2],inactive
Nc1ccncc1N,Potency,[1],inactive
same,outcome,[2],inactive
C1CCC2(CCCCO2)OC1,Potency,[1],inactive
same,outcome,[2],inactive
CCOc1ccc2nc(S(N)(=O)=O)sc2c1,Potency,[1],inactive
same,outcome,[2],inactive
CCOc1ccccc1OCC,Potency,[1],inactive
same,outcome,[2],inactive
CCCCOCCOC(=O)CCCCCCCCC(=O)OCCOCCCC,Potency,[1],inactive
same,outcome,[2],inactive
same,Potency,[3],inactive
CCCCCCCC1CCCC1=O (stereo not given),Potency,[1],inactive
same,outcome,[2],inactive
same,Potency,[3],inactive
O=C(CO)[C@@H](O)[C@H](O)[C@H](O)CO,Potency,[1],inactive
same,outcome,[2],inactive
Cc1nc2ccc(CN(C)c3ccc(C(=O)N[C@@H](CCC(=O)O)C(=O)O)s3)cc2c(=O)[nH]1,Potency,[1],inactive
same,outcome,[2],inactive
CO[C@@]1(NC(=O)CSC[C@@H](N)C(=O)O)C(=O)N2C(C(=O)O)=C(CSc3nnnn3C)CS[C@@H]21,Potency,[1],inactive
same,outcome,[2],inactive
CCOC(=O)COc1cc(-n2ncc(C(F)(F)F)c(C)c2=O)c(F)cc1Cl,Potency,[1],inactive
same,outcome,[2],inactive
same,Potency,[3],inactive
CC(=O)C1CCCCC1=O (stereo not given),Potency,[1],inactive
same,outcome,[2],inactive
CCCC(C)C(=O)OCC (stereo not given),Potency,[1],inactive
same,outcome,[2],inactive
same,Potency,[3],inactive
CC1=NN(c2cccc(S(=O)(=O)O)c2)C(=O)C1,Potency,[1],inactive
same,outcome,[2],inactive
CC(C)(CCC(=O)O)C(=O)O,Potency,[1],inactive
same,outcome,[2],inactive
O=CN(CCO)CCO,Potency,[1],inactive
same,outcome,[2],inactive
CCN(CC#N)c1cccc(C)c1,Potency,[1],inactive
same,outcome,[2],inactive
same,Potency,[3],inactive
CC(C)(C#N)Nc1nc(Cl)nc(NC2CC2)n1,Potency,[1],inactive
same,outcome,[2],inactive
C=C[Si](OC(C)=O)(OC(C)=O)OC(C)=O,Potency,[1],inactive
same,outcome,[2],inactive
same,Potency,[3],inactive
O=[N+]([O-])c1ccc(/C=N\O)o1,Potency,[1],inactive
same,outcome,[2],inactive
C=CCCCCCCCCC(=O)OCC,Potency,[1],inactive
same,outcome,[2],inactive
Cc1ncc([C@@H](CCCCCCc2ccc3c(n2)NCCC3)CC(=O)O)cn1,Potency,[1],inactive
same,outcome,[2],inactive
CC1(C)[C@@H]2CC[C@@]1(C)[C@H](O)C2,Potency,[1],inactive
same,outcome,[2],inactive
CC(C)(C)OC(=O)c1cccc(N)c1,Potency,[1],inactive
same,outcome,[2],inactive
same,Potency,[3],inactive
CCCCCCCCN1CCCC1=O,Potency,[1],inactive
same,outcome,[2],inactive
same,Potency,[3],inactive
CCOCC(C)O (stereo not given),Potency,[1],inactive
same,outcome,[2],inactive
CC(=O)O[C@@]12CO[C@@H]1C[C@H](O)[C@@]1(C)C(=O)[C@H](O)C3=C(C)[C@@H](OC(=O)[C@H](O)[C@@H](NC(=O)OC(C)(C)C)c4ccccc4)C[C@@](O)([C@@H](OC(=O)c4ccccc4)[C@H]21)C3(C)C,Potency,[1],inactive
same,outcome,[2],inactive
CC(CO)(CO)[N+](=O)[O-],Potency,[1],inactive
same,outcome,[2],inactive
CCN(C=O)CC,Potency,[1],50.3 µM (active)
same,outcome,[2],inactive
CCOC(=O)CCC(=O)OCC,Potency,[1],inactive
same,outcome,[2],inactive
same,Potency,[3],inactive
COc1ccccc1OCC1CNC(=O)O1 (stereo not given),Potency,[1],inactive
same,outcome,[2],inactive
Cc1ccccc1N=C(N)N=C(N)N,Potency,[1],inactive
same,outcome,[2],inactive
same,Potency,[3],inactive
CC(C)C(=O)OC(=O)C(C)C,Potency,[1],inactive
same,outcome,[2],inactive
CC(C)c1ccc2ncccc2c1,Potency,[1],inactive
same,outcome,[2],inactive
same,Potency,[3],inactive
O=Cc1cccc(Br)c1,Potency,[1],inactive
same,outcome,[2],inactive
same,Potency,[3],inactive
O=C(O)CNC(=O)c1ccccc1,Potency,[1],inactive
same,outcome,[2],inactive
CCCOC(=O)CC,Potency,[1],inactive
same,outcome,[2],inactive
CCCCCCCCCCOc1cc2c(=O)c(C(=O)OCC)c[nH]c2cc1OCC,"activity change, negative = cytotoxicity",[1],-0.18% [at 6.97 µM]
same,"activity change, negative = cytotoxicity",[2],1.07% [at 8.39 µM]
c1ccc2sc(SN3CCOCC3)nc2c1,Potency,[1],inactive
same,outcome,[2],inactive
same,Potency,[3],inactive
CC(=O)N[C@H]1[C@H]([C@H](O)[C@H](O)CO)OC(C(=O)O)=C[C@@H]1N=C(N)N,Potency,[1],inactive
same,outcome,[2],inactive
